Our source for the composite z-score and z-score values is PubChem BioAssay.

SMILES strings stand for the structures.

Experiment [1] concerns Human papillomavirus type 1a protein E7 (residues 44-93). As to the kind of experiment: small molecules binding HPV E7 44-93 – biochemical, small-molecule microarray, residues 44-93, 635 nm fluorescence, primary screen (AID 1108).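 Note: E7 fragment applied at 1 µg/mL in TBST for 1 h at 4 C; score combines spot fluorescence with its signal to noise ratio.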 The conditions noted are these: fluorescence 635 nm, higher = more signal.
Experiment [2] in a line: hepatitis C replication reporter changes, two-sided – Huh7 cells, luciferase reporter, HCV replication inhibitor project, primary screen (AID 1109).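 Note: huh7 hepatoma cells harbouring a luciferase neomycin HCV replicon reporter; luciferase luminescence as measure of HCV replicon replication; test concentration not given here.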 The conditions noted are these: Huh7 HCV replicon luciferase reporter, 48 h; higher = more signal. (In a reporter assay the amount or activity of a reporter protein is the signal.)
For experiment [3], the target named is Left-right determination factor 2 (Homo sapiens) (UniProt O00292). As to the kind of experiment: small molecules binding LEFTY2 protein – biochemical, small-molecule microarray, 635 nm fluorescence scan, primary screen (AID 1110). The conditions noted are these: higher = more signal.
Sequence of Left-right determination factor 2 (Homo sapiens) (O00292 whole entry, looked up): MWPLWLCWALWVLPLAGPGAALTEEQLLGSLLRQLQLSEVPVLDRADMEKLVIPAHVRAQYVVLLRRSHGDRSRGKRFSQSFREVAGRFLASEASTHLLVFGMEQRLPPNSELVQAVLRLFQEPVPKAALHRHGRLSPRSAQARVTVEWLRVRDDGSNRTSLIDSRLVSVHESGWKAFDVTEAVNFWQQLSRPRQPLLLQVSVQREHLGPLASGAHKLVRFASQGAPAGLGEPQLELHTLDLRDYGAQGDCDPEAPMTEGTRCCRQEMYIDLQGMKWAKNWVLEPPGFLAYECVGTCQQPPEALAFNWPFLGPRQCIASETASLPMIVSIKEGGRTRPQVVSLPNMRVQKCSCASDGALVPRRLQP
For experiment [4], the target named is Calmodulin-1 (Homo sapiens) (UniProt P0DP23). The experiment can be described thus: small molecules binding calmodulin-1 with EGTA – biochemical, small-molecule microarray, Cy5-labelled CALM1, profiling panel (AID 1111).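 Note: labelled calmodulin applied in Tris saline Tween buffer holding calcium plus EGTA and DTT.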 The conditions noted are these: Cy5-CALM1 binding fluorescence, higher = more signal.
The target is the same in experiment [5]. As to the kind of experiment: small molecules binding Ca-loaded calmodulin-1 – biochemical, small-molecule microarray, Cy5-labelled CALM1, plus calcium, artefact control for SMM control-protein annotation, profiling panel (AID 1112).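 Note: score merges spot fluorescence with signal to noise from triplicate slides.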 The conditions noted are these: Cy5-CALM1 binding fluorescence, higher = more signal.
Experiment [6] in a line: probe aWnt5a binding to arrayed compounds – biochemical, biotinylated probe, 635/667 nm fluorescence, primary screen (AID 1113).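 Note: score merges 667 nm fluorescence intensity with signal-to-noise per printed feature.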 The conditions noted are these: small-molecule microarray, higher = more signal.
Experiment [7] is described as follows: probe aShh binding to arrayed compounds – biochemical, biotinylated probe, 635/667 nm fluorescence, primary screen (AID 1114).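 Note: probe is biotin-labelled aShh protein from a stem cell growth factor screen; measures binding of labelled protein to compounds printed on the slide; score merges feature fluorescence at 667 nm with signal-to-noise.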 The conditions noted are these: small-molecule microarray, higher = more signal.
Experiment [8] can be described thus: probe aNog binding to arrayed compounds – biochemical, biotinylated probe, 635/667 nm fluorescence, primary screen (AID 1115).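 Note: probe is biotinylated aNog protein used at 0.15 µg/mL for 1 h at 4 C; z-score combines 667 nm fluorescence of each spot with its signal to noise.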 The conditions noted are these: small-molecule microarray, higher = more signal.
For experiment [9], the target named is Torsin-1A-interacting protein 1 (Homo sapiens) (UniProt Q5JTV8). The experiment can be described thus: compound microarray binding of lysate hLAP1 – cell lysate, small-molecule microarray, COS7 lysate, 635/667 nm fluorescence, primary screen (AID 1116). The conditions noted are these: 635 nm fluorescence, higher = more signal.
Sequence of Torsin-1A-interacting protein 1 (Homo sapiens) (Q5JTV8 whole entry, looked up): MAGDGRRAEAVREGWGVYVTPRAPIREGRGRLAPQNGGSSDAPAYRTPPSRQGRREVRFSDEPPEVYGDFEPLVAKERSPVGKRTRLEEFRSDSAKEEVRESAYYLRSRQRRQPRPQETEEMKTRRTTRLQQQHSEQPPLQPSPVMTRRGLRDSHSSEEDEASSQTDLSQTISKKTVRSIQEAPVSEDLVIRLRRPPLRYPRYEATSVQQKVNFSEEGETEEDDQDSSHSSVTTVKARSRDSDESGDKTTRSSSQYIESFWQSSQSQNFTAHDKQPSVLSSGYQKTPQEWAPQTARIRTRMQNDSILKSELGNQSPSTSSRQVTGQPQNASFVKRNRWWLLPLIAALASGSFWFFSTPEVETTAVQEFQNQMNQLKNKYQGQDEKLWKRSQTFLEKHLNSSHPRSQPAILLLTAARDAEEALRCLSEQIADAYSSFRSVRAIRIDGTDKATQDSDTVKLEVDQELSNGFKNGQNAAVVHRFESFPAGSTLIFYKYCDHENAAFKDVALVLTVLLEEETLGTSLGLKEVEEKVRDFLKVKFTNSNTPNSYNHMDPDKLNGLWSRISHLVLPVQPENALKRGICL
Experiment [10] has as its target Alpha-bungarotoxin (Bungarus multicinctus) (UniProt P60615). As to the kind of experiment: compounds binding labelled alpha-BTX control protein – biochemical, small-molecule microarray, Alexa647 label, 635/667 nm fluorescence, artefact control for SMM control protein annotation, profiling panel (AID 1117). The conditions noted are these: alpha-BTX-A647 binding fluorescence, higher = more signal.

Sequence of Alpha-bungarotoxin (Bungarus multicinctus) (P60615 whole entry, looked up): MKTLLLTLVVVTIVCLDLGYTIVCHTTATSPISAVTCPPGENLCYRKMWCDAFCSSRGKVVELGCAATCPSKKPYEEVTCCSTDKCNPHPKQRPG

Turning to `COc1cc(NN2C(C(O)c3ccco3)C=CC3C(=O)N(c4ccccc4)C(=O)C32)cc(OC)c1OC` (stereo not given), the composite z-score in experiment [1] is -0.271; in experiment [3], -0.198; in experiment [4], -0.3; in [5], -0.657; in experiment [6], -0.213; in [7] it was -0.29. For the same molecule, the figures for the composite z-score in [8], in [9] and in experiment [10] were 0.133, 1.05 and 0.425, respectively. Further, in experiment [2], the z-score was -0.937.
Regarding `CC1CC/C=C\[C@H]2OC34C=CCN(C(C)(C)C)C(=O)[C@H]3N(CCO)C(=O)[C@@H]4C2C(=O)O1` (stereo not given in full), the composite z-score in [1] was -0.432; in [3], -1.66; in [4], -1.34; in experiment [5] it was -0.746; in [6] it was -0.224; in experiment [7], -0.372. Also, the values for the composite z-score in [8], in experiment [9] and in experiment [10] were 0.489, -1.25 and -0.153, respectively. In [2], this molecule yielded a z-score of -0.106.
For the molecule `CC(C)c1ccc(NN2C(C(O)c3ccc(B(O)O)cc3)C=CC3C(=O)N(c4ccccc4)C(=O)C32)cc1` (stereo not given), the composite z-score in [1] was 1.25; in experiment [3], -0.355; in [4], 2.02; in experiment [5], 1.08; in experiment [6], 0.0324; in experiment [7], -0.0362. In addition, the composite z-score stood at 2.19 in [8], 2.08 in experiment [9] and 1.27 in experiment [10]. In addition, in [2], the z-score is 4.39.
Turning to `Cc1ccc(S[C@]2(C(=O)NCCCN(C)C)CC(=O)N(Cc3ccccc3C(F)(F)F)[C@@H]2c2ccc(CO)cc2)cc1`, the composite z-score in experiment [1] was -0.812; in [3], -1.89; in experiment [4], -0.168; in [5], 0.0625; in [6], -0.0944; in experiment [7] it was 0.0893. The composite z-score in [8] was 0.216; in [9], 0.122; in experiment [10], 0.266. For the same molecule, in experiment [2], the z-score is -0.767.
Take `COC(=O)[C@@]1(Cc2ccc(F)cc2)[C@H]2c3cc(C(=O)N(C)C)n(Cc4ccc(Cl)c(C(F)(F)F)c4)c3C[C@H]2CN1C(=O)c1ccccc1`: the composite z-score was 0.199 in experiment [1]; -0.401 in experiment [3]; 2.75 in [4]; 1.63 in experiment [5]; -0.101 in experiment [6]; -0.0578 in experiment [7]. Further, the composite z-score in [8] was -0.222; in [9] it was 2.41; in [10], 2.36. Also, in experiment [2], the z-score is -2.11.
`CC1(C)[C@@H]2CC(C(O)C3C=CC4C(=O)N(Cc5ccccc5)C(=O)C4N3n3cnnc3)=C[C@H]1C2` (stereo not given in full): the composite z-score was 1.4 in [1]; 0.223 in experiment [3]; 0.549 in experiment [4]; -0.0552 in experiment [5]; 0.0374 in [6]; -0.271 in experiment [7]. Further, the composite z-score was -0.0304 in experiment [8], 0.187 in experiment [9] and 0.6 in experiment [10]. The same molecule showed a z-score in [2] of -0.254.
On to `COc1ccc(CCNC(=O)[C@@H]2c3ccccc3C(=O)N(Cc3ccccc3Cl)[C@H]2c2ccc(CO)cc2)cc1`, for which the composite z-score is 1.07 in experiment [1]; 0.147 in experiment [3]; -0.0739 in [4]; -0.0544 in experiment [5]; -0.152 in [6]; 0.0611 in [7]. Besides, the values for the composite z-score in experiment [8], in [9] and in [10] were 0.395, 0.412 and -0.473, respectively. Further, the z-score in [2] is -1.37.
As for `CC(C)C(=C=CC[C@@H](O)c1ccc(OCCO)cc1)C[C@@H](O)c1ccccn1`, the composite z-score in experiment [1] was 0.323; in experiment [3], 1.21; in experiment [4] it was -0.315; in experiment [5] it was -0.113; in experiment [6], -0.0721; in [7], -0.0709. In addition, the composite z-score in experiment [8] was -0.0926; in experiment [9], 1.08; in experiment [10], -0.0878. For the same molecule, the z-score in experiment [2] was -0.218.
With `CC(CO)N1C(=O)[C@@H]2C3C(=O)OCCC/C=C\[C@H]3OC23C=CCN(C(C)(C)C)C(=O)[C@@H]13` (stereo not given in full), the composite z-score in experiment [1] was -0.898; in experiment [3], -0.0466; in [4] it was -0.565; in experiment [5], -0.769; in experiment [6] it was -0.192; in experiment [7] it was 0.108. Moreover, the composite z-score in experiment [8] was -0.147; in [9], 0.859; in experiment [10] it was 0.149. This molecule also gave a z-score in experiment [2] of 0.367.
Consider `COCCOC(=O)N1C(=O)[C@@]2(c3cc(C#CCCO)ccc31)[C@H](C(=O)N1CCCCCCC1)[C@H]1C(=O)O[C@H](c3ccccc3)[C@H](c3ccccc3)N1[C@@H]2c1ccc(OCCO)cc1`, for which the composite z-score was determined as 1.39 in experiment [1]; 1.01 in [3]; 2.13 in experiment [4]; 1.05 in experiment [5]; 0.933 in experiment [6]; 0.953 in experiment [7]. The composite z-score in experiment [8] came to 1.99; in experiment [9], 3.97; in experiment [10], 2.01. Besides, in experiment [2], the z-score was -0.616.
In the case of `O=C1O[C@H](c2ccccc2)[C@H](c2ccccc2)N2[C@H]1[C@@H](C(=O)N1CCCCCCC1)[C@]1(C(=O)Nc3ccc(C#CC4=CCCCC4)cc31)[C@H]2c1ccc(OCCO)cc1`, the composite z-score in [1] turned out to be 1.54; in experiment [3] it was 1.63; in experiment [4], 2.6; in experiment [5], 1.28; in experiment [6] it was 1.32; in experiment [7] it was 3.1. Moreover, the composite z-score in experiment [8] amounted to 2.93; in experiment [9] it was 3.47; in experiment [10] it was 3.42. In experiment [2], this molecule showed a z-score of -2.06.
